According to PubChem BioAssay:
Also: test concentration not given here.

Assay: compound effects on differentiated 3T3-L1 adipocyte viability – cell-based, 3T3-L1 adipocytes, calcein-AM fluorescence, 48 h, basal, profiling panel (AID 1163)
Details: 3T3-L1 adipocytes viability, higher = more signal
Work on `CN1C(=O)C2C=CC(C(O)C3CC=CCC3)N(N(c3ccccc3)c3ccccc3)C2C1=O` (configuration not stated) yielded a z-score of -1.9. `N#Cc1ccc(NN2C(C(O)C(c3ccccc3)c3ccccc3)C=CC3C(=O)N(c4ccccc4)C(=O)C32)cc1` (configuration not stated) gave a z-score of -1.53. In the case of `O=C1N[C@@H](Cc2ccccc2)C(=O)N2[C@@H]1C[C@@H](C(=O)O)[C@H]2c1cccc(OCCO)c1`, the z-score is reported as -0.732. `COC(=O)[C@@]1(Cc2ccc(F)cc2)[C@H]2c3cc(C(=O)N(C)C)n(Cc4cc(F)c(F)c(F)c4)c3C[C@H]2CN1C(=O)c1ccccc1` showed a z-score of -0.147. With `COc1ccc([Si](C)(C)[C@H]2[C@H](CC(=O)N3Cc4ccccc4C[C@H]3CO)O[C@@]3(C(=O)N(Cc4cccc(N5CCC5=O)c4)c4ccccc43)[C@@H]2C)cc1` the z-score was 0.441. `CC1CC/C=C\[C@H]2OC34C=CCN(C(C)(C)C)C(=O)[C@H]3N(CCO)C(=O)[C@@H]4C2C(=O)O1` (some centres not stated) gave a z-score of 1.09. Molecule `CC(C)=CCN[C@H](CO)c1ccccc1` has a z-score of 1.93. `CC(C)C[C@@H]1NC(=O)[C@@H]2C[C@H](C(=O)NCc3ccc(F)cc3)[C@H](c3cccc(OCCO)c3)N2C1=O` gave a z-score of -0.613. Work on `COC(=O)[C@@]1(Cc2ccc(F)cc2)[C@H]2c3cc(C(=O)N4CCCC4)n(Cc4ccc(S(C)(=O)=O)cc4)c3C[C@H]2CN1C(=O)c1ccccc1` yielded a z-score of 0.582. Molecule `Cc1ccc(S[C@]2(C(=O)NCCCN(C)C)CC(=O)N(Cc3cc(C(F)(F)F)cc(C(F)(F)F)c3)[C@@H]2c2ccc(CO)cc2I)cc1` has a z-score of -0.787. For `O=C1C[C@@](C(=O)NCCN2CCOCC2)(c2ccc([N+](=O)[O-])cc2)[C@@H](c2ccc(CO)cc2I)N1CC12CC3CC(CC(C3)C1)C2`, the z-score was 0.546. Molecule `CCCC=C(CCC)[C@@H](NC(=O)c1cccs1)c1ccc(C(F)(F)F)cc1` has a z-score of 0.203. `CCOC(=O)C[C@H]1[C@H](OC(=O)c2ccc(C(=O)c3ccccc3)cc2)[C@@H](NC(=O)c2ccccc2)c2cc(OCCCO)ccc2N1C(=O)c1ccc2ccccc2n1` gave a z-score of -0.356. For `COC(=O)[C@@]1(CCC(=O)OC(C)(C)C)N=C(c2ccc(OCCCO)cc2)O[C@H]1c1ccccc1N=[N+]=[N-]`, the z-score was 1.12. `CCOC(=O)C[C@H]1[C@H](OC(=O)c2cc3ccccc3oc2=O)[C@@H](NC(=O)c2ccccc2)c2cc(OCCCO)ccc2N1C(=O)c1ccc2ccccc2n1` gave a z-score of 0.785. `C=CCNC(=O)[C@@H]1[C@H]2C(=O)O[C@H](c3ccccc3)[C@H](c3ccccc3)N2[C@H](c2ccc(O)cc2)[C@@]12C(=O)N(C(=O)OCCOC)c1ccc(C#CCNC(N)=O)cc12` gave a z-score of 0.921. In the case of `C=CCNC(=O)[C@H]1[C@@H]2C(=O)O[C@@H](c3ccccc3)[C@@H](c3ccccc3)N2[C@@H](c2ccccc2OCCO)[C@]12C(=O)Nc1ccc(C#CCC(C(=O)OC)C(=O)OC)cc12`, the z-score is reported as -0.72. In the case of `CCOC(=O)C1=CC[C@@H](c2ccccc2)N(S(=O)(=O)c2ccc(C)cc2)[C@H]1c1ccccc1C`, the z-score is reported as 0.068. In the case of `O=C1O[C@H](c2ccccc2)[C@H](c2ccccc2)N2[C@H]1[C@@H](C(=O)N1CCCCCCC1)[C@]1(C(=O)Nc3ccc(C#CCCO)cc31)[C@H]2c1ccccc1OCCO`, the z-score is reported as 0.911. With `C=C(C(=O)CC[C@@H](OC(=O)c1cccnc1)c1ccccc1OCCO)C(C)C` the z-score was 0.909. `O=C1C2C=CC(C(O)Cc3ccccc3)N(n3cnnc3)C2C(=O)N1Cc1ccccc1` (configuration not stated) gave a z-score of 0.549. In the case of `O=C1[C@@]23C=C(Br)[C@H](C[C@@H]2CCOC3)[C@@]12CO2`, the z-score is reported as -0.711. `COC(=O)[C@@]1(Cc2ccc(OC)cc2)[C@H]2c3cc(C(=O)N(C)C)n(C)c3C[C@H]2CN1C(=O)c1ccccc1` showed a z-score of 0.288. Work on `COCCOC(=O)N1C(=O)[C@@]2(c3cc(C#CCNC(N)=O)ccc31)[C@H](C(=O)N1CCN(c3ncccn3)CC1)[C@H]1C(=O)O[C@H](c3ccccc3)[C@H](c3ccccc3)N1[C@@H]2c1ccc(OCCO)cc1` yielded a z-score of 0.148. For `COCCCNC(=O)[C@@H]1c2ccccc2C(=O)N(Cc2ccccc2Cl)[C@H]1c1ccc(CO)cc1`, the z-score was -0.137. Work on `C=CC[C@]1(C(=O)NCCCOC)N=C(c2ccc(OCCCO)cc2)O[C@H]1c1ccccc1CN=[N+]=[N-]` yielded a z-score of 0.243.

Assay: compound effects on hepatocellular carcinoma cell viability – HepG2, calcein-AM fluorescence, 48 h, basal, profiling panel (AID 1164)
Details: higher = more signal
In the case of `COc1ccc(C#Cc2ccc3c(c2)[C@]2(C(=O)N3)[C@H](c3ccccc3OCCO)N3[C@H](c4ccccc4)[C@H](c4ccccc4)OC(=O)[C@H]3[C@@H]2C(=O)Nc2nc3ccccc3s2)cc1`, the z-score is reported as -0.543. In the case of `COCCCNC(=O)[C@@]1(C)c2ccccc2C(=O)N(C(C)C)[C@H]1c1ccc(CO)cc1`, the z-score is reported as -0.51. Work on `COc1cc2c(cc1OC)CN(C(=O)[C@@H]1[C@H]3C(=O)O[C@H](c4ccccc4)[C@H](c4ccccc4)N3[C@H](c3ccc(O)cc3)[C@@]13C(=O)Nc1ccccc13)CC2` yielded a z-score of 1.01. Work on `COc1cccc(-c2cccc(=O)o2)c1` yielded a z-score of -0.834. With `COCCOC(=O)N1C(=O)[C@@]2(c3ccccc31)[C@H](c1ccc(O)cc1)N1[C@H](c3ccccc3)[C@H](c3ccccc3)OC(=O)[C@H]1[C@@H]2C(=O)Nc1nc2ccccc2s1` the z-score was 0.818. With `O=C1O[C@@H](c2ccccc2)[C@@H](c2ccccc2)N2[C@@H](c3ccccc3OCCO)[C@]3(C(=O)Nc4ccccc43)[C@@H](C(=O)Nc3nc4ccccc4s3)[C@H]12` the z-score was -1.98. For `CCCC[C@H]1OB(O)C[C@H]2C1=C(COC)Cn1c(=O)n(-c3ccccc3)c(=O)n12`, the z-score was -0.136. With `C=C(COC)C(=O)CC[C@@H](OC(C)=O)c1ccc(CO)o1` the z-score was 0.473. Work on `O=C1C[C@@](C(=O)NCC(F)(F)F)(c2ccc([N+](=O)[O-])cc2)[C@@H](c2ccc(CO)cc2I)N1C1CCCCC1` yielded a z-score of -0.644. `COCCOC(=O)N1C(=O)[C@@]2(c3cc(C#CCC(C(=O)OC)C(=O)OC)ccc31)[C@H](C(=O)Nc1nc3ccccc3s1)[C@H]1C(=O)O[C@H](c3ccccc3)[C@H](c3ccccc3)N1[C@@H]2c1ccccc1OCCO` showed a z-score of 1.31. `CN1C(=O)C2C=CC(C(O)C3CC=CCC3)N(N(c3ccccc3)c3ccccc3)C2C1=O` (configuration not stated) gave a z-score of 0.125. Work on `N#Cc1ccc(NN2C(C(O)C(c3ccccc3)c3ccccc3)C=CC3C(=O)N(c4ccccc4)C(=O)C32)cc1` (configuration not stated) yielded a z-score of 0.361. With `O=C1N[C@@H](Cc2ccccc2)C(=O)N2[C@@H]1C[C@@H](C(=O)O)[C@H]2c1cccc(OCCO)c1` the z-score was -0.0202. In the case of `COC(=O)[C@@]1(Cc2ccc(F)cc2)[C@H]2c3cc(C(=O)N(C)C)n(Cc4cc(F)c(F)c(F)c4)c3C[C@H]2CN1C(=O)c1ccccc1`, the z-score is reported as 0.178. `COc1ccc([Si](C)(C)[C@H]2[C@H](CC(=O)N3Cc4ccccc4C[C@H]3CO)O[C@@]3(C(=O)N(Cc4cccc(N5CCC5=O)c4)c4ccccc43)[C@@H]2C)cc1` gave a z-score of -0.616. Molecule `CC1CC/C=C\[C@H]2OC34C=CCN(C(C)(C)C)C(=O)[C@H]3N(CCO)C(=O)[C@@H]4C2C(=O)O1` (some centres not stated) has a z-score of -0.593. Work on `CC(C)=CCN[C@H](CO)c1ccccc1` yielded a z-score of -0.0885. Work on `CC(C)C[C@@H]1NC(=O)[C@@H]2C[C@H](C(=O)NCc3ccc(F)cc3)[C@H](c3cccc(OCCO)c3)N2C1=O` yielded a z-score of 0.259. `COC(=O)[C@@]1(Cc2ccc(F)cc2)[C@H]2c3cc(C(=O)N4CCCC4)n(Cc4ccc(S(C)(=O)=O)cc4)c3C[C@H]2CN1C(=O)c1ccccc1` showed a z-score of -0.035. In the case of `Cc1ccc(S[C@]2(C(=O)NCCCN(C)C)CC(=O)N(Cc3cc(C(F)(F)F)cc(C(F)(F)F)c3)[C@@H]2c2ccc(CO)cc2I)cc1`, the z-score is reported as 0.241. With `O=C1C[C@@](C(=O)NCCN2CCOCC2)(c2ccc([N+](=O)[O-])cc2)[C@@H](c2ccc(CO)cc2I)N1CC12CC3CC(CC(C3)C1)C2` the z-score was -5.11. `CCCC=C(CCC)[C@@H](NC(=O)c1cccs1)c1ccc(C(F)(F)F)cc1` showed a z-score of -0.809. Work on `CCOC(=O)C[C@H]1[C@H](OC(=O)c2ccc(C(=O)c3ccccc3)cc2)[C@@H](NC(=O)c2ccccc2)c2cc(OCCCO)ccc2N1C(=O)c1ccc2ccccc2n1` yielded a z-score of 0.74. For `COC(=O)[C@@]1(CCC(=O)OC(C)(C)C)N=C(c2ccc(OCCCO)cc2)O[C@H]1c1ccccc1N=[N+]=[N-]`, the z-score was -1.92. `CCOC(=O)C[C@H]1[C@H](OC(=O)c2cc3ccccc3oc2=O)[C@@H](NC(=O)c2ccccc2)c2cc(OCCCO)ccc2N1C(=O)c1ccc2ccccc2n1` gave a z-score of -0.112. Work on `C=CCNC(=O)[C@@H]1[C@H]2C(=O)O[C@H](c3ccccc3)[C@H](c3ccccc3)N2[C@H](c2ccc(O)cc2)[C@@]12C(=O)N(C(=O)OCCOC)c1ccc(C#CCNC(N)=O)cc12` yielded a z-score of 0.866. For `C=CCNC(=O)[C@H]1[C@@H]2C(=O)O[C@@H](c3ccccc3)[C@@H](c3ccccc3)N2[C@@H](c2ccccc2OCCO)[C@]12C(=O)Nc1ccc(C#CCC(C(=O)OC)C(=O)OC)cc12`, the z-score was -0.845. `CCOC(=O)C1=CC[C@@H](c2ccccc2)N(S(=O)(=O)c2ccc(C)cc2)[C@H]1c1ccccc1C` showed a z-score of -0.0628. `O=C1O[C@H](c2ccccc2)[C@H](c2ccccc2)N2[C@H]1[C@@H](C(=O)N1CCCCCCC1)[C@]1(C(=O)Nc3ccc(C#CCCO)cc31)[C@H]2c1ccccc1OCCO` gave a z-score of 0.518. `C=C(C(=O)CC[C@@H](OC(=O)c1cccnc1)c1ccccc1OCCO)C(C)C` gave a z-score of -0.599. `O=C1C2C=CC(C(O)Cc3ccccc3)N(n3cnnc3)C2C(=O)N1Cc1ccccc1` (configuration not stated) showed a z-score of -0.065. `O=C1[C@@]23C=C(Br)[C@H](C[C@@H]2CCOC3)[C@@]12CO2` gave a z-score of -0.0809. For `COC(=O)[C@@]1(Cc2ccc(OC)cc2)[C@H]2c3cc(C(=O)N(C)C)n(C)c3C[C@H]2CN1C(=O)c1ccccc1`, the z-score was -1.7. `COCCOC(=O)N1C(=O)[C@@]2(c3cc(C#CCNC(N)=O)ccc31)[C@H](C(=O)N1CCN(c3ncccn3)CC1)[C@H]1C(=O)O[C@H](c3ccccc3)[C@H](c3ccccc3)N1[C@@H]2c1ccc(OCCO)cc1` gave a z-score of 0.548. `COCCCNC(=O)[C@@H]1c2ccccc2C(=O)N(Cc2ccccc2Cl)[C@H]1c1ccc(CO)cc1` showed a z-score of 1.84. `C=CC[C@]1(C(=O)NCCCOC)N=C(c2ccc(OCCCO)cc2)O[C@H]1c1ccccc1CN=[N+]=[N-]` gave a z-score of 0.716.
